Assay outcomes as filed in PubChem.
SARS PLP yeast = qHTS of Yeast-based Assay for SARS-CoV PLP; S. cerevisiae expressing SARS-CoV PLpro, growth rescue; Potency, µM (top dose mostly 32.9 µM), most hits filed as activators; actives 0.19% (n = 330,000); AID 485353, 2010; calls by dose curve; also: nearly all actives have a fitted effect of over 55% in size
Giardia FBPA inh-1 = qHTS Assay for Inhibitors of Fructose-1,6-bisphosphate Aldolase from Giardia Lamblia; A8B2U2; AID 2451, 2010; Potency, µM (titrated, usually from 59.6 µM), actives largely listed as inhibitors; purified Giardia FBPA; actives 0.71% (n = 290,000); also: nearly all actives have a fitted effect of over 55% in size
Target sequence (A8B2U2 whole entry, looked up): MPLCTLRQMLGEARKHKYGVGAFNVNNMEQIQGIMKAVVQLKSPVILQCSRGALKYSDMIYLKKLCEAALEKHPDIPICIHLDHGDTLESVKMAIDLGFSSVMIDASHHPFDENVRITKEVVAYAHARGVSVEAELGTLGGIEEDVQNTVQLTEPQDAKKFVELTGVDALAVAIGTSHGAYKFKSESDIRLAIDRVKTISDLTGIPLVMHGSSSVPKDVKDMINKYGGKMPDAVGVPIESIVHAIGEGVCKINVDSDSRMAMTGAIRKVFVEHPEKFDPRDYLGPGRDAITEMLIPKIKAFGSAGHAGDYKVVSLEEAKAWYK
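Giardia FBPA (40 nM reagent) was preincubated 10 min at RT with compound (up to 57.5 uM final), then substrate plus GAPDH/TPI/NAD/arsenate coupling system with diaphorase/resazurin was added; resorufin fluorescence (525/598 nm) was read after 20 min.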
AmpC detergent = qHTS Inhibitors of AmpC Beta-Lactamase (assay with detergent) | P00811 | AmpC hydrolysis of nitrocefin, absorbance 480 nm, 0.01% Triton | Potency, µM (series often up to 114 µM), hits mostly inhibitors | actives 0.041% (n = 370,000) | AID 485294, 2010; also: nearly all actives have a fitted effect of over 25% in size
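20 mM phosphate pH 7.0 + 0.01% (detergent screen) or 0.0001% Triton X-100; 5.3 nM AmpC reagent; cpd preinc 15 min RT; nitrocefin (800 uM stock) to start; A480 q20 s × 4 min; Activity was normalised to no-enzyme and no-compound control wells.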
AmpC no deterg = qHTS Inhibitors of AmpC Beta-Lactamase (assay without detergent) | AID 485341, 2010 | P00811 | actives 0.52% (n = 330,000) | Potency, µM (titrated, usually from 57.1 µM), most hits filed as inhibitors | AmpC nitrocefin hydrolysis, absorbance 480 nm, 0.0001% Triton; also: nearly all actives have a fitted effect of over 20% in size
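AmpC (5.3 nM in the dispensed reagent) in 20 mM phosphate pH 7.0 with 0.01% (detergent screen) or 0.0001% Triton X-100 was preincubated with compounds for 15 min at room temperature. Nitrocefin was then added from an 800 uM solution, and hydrolysis was followed at 480 nm.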
Giardia growth = qHTS Assay for Inhibitors of Fructose-1,6-bisphosphate Aldolase from Giardia Lamblia: Giardia lamblia growth inhibition. Potency, µM (series often up to 57.5 µM), usual class: inhibitors. Giardia lamblia trophozoite growth inhibition. shares compounds with Giardia FBPA inh-1. actives 5% (n = 1,500);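 also: trophozoites exposed to compound for 48 h at 37 °C; nearly all actives have a fitted effect of over 70% in size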
Mammalian tox = qHTS Assay for Inhibitors of Fructose-1,6-bisphosphate Aldolase from Giardia Lamblia: Mammalian cellular toxicity; mammalian cell viability counter-screen, qHTS; actives 4% (n = 1,500); shares compounds with Giardia FBPA inh-1; Potency, µM (doses to about 57.5 µM), hits mostly inhibitors;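 also: Chinese hamster ovary cells used as mammalian cytotoxicity surrogate; viability measured as cellular ATP by luminescence; compound exposure lasted 48 h before reading; nearly all actives have a fitted effect of over 60% in size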
Giardia FBPA inh-2 = qHTS Assay for Inhibitors of Fructose-1,6-bisphosphate Aldolase from Giardia Lamblia: Primary screen confirmation | purified Giardia aldolase enzyme activity, qHTS | AID 2787, 2010 | Potency, µM (series often up to 57.5 µM), most hits filed as inhibitors | shares compounds with Giardia FBPA inh-1 | actives 5% (n = 1,500); also: nearly all actives have a fitted effect of over 45% in size
Rabbit aldolase = qHTS Assay for Inhibitors of Fructose-1,6-bisphosphate Aldolase from Giardia Lamblia: Rabbit FBPA Selectivity. AID 2794, 2010. shares compounds with Giardia FBPA inh-1. actives 4% (n = 1,500). Rabbit muscle FBPA enzyme inhibition, selectivity counter-screen. Potency, µM (highest dose often 57.5 µM), usual class: inhibitors; also: nearly all actives have a fitted effect of over 60% in size
Target sequence (P00883 whole entry, looked up): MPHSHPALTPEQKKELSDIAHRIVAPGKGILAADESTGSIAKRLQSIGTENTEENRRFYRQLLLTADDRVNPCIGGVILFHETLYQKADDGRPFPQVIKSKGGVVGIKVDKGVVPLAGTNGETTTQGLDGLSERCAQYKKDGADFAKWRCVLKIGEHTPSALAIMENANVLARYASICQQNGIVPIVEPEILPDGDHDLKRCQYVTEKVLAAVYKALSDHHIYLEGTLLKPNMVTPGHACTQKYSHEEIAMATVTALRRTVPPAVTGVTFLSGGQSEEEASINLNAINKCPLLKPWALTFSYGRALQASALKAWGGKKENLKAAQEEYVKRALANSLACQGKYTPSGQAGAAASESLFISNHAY
GAPDH coupling = qHTS Assay for Inhibitors of Fructose-1,6-bisphosphate Aldolase from Giardia Lamblia: Coupling assay counterscreen confirmation. shares compounds with Giardia FBPA inh-1. GAPDH coupling enzyme counterscreen, biochemical, qHTS. Potency, µM (top dose mostly 57.5 µM), usual class: inhibitors. actives 6% (n = 1,500); also: nearly all actives have a fitted effect of over 55% in size
A number is an active result; . = inactive; ? = inconclusive; / = no result given; [ ] = dose if it differs, or a comment. Sampled rows, rich in hits. Any-hit rate of the full collection: about 1.1%. Unless noted, calls follow the shape of the dose curve; as a rule, active = well fitted curve in the direction sought with a large enough effect; inconclusive = small, poorly fitted or top-dose-only effect, or another doubt; inactive = no such curve, though single readings can be large; an effect the other way counts as inactive or inconclusive.

SMILES	SARS PLP yeast	Giardia FBPA inh-1	AmpC detergent	AmpC no deterg	Giardia growth	Mammalian tox	Giardia FBPA inh-2	Rabbit aldolase	GAPDH coupling
Nn1c(SCC(=O)Nc2cccc(C(F)(F)F)c2)nncc1=O	.	25.1µM	.	.	.[10.4 µM]	.	.	.	.
COc1cccc(C(=O)c2cn(CC(=O)NCc3ccccc3)c3nc(C)ccc3c2=O)c1	/	/	.	/	/	/	/	/	/
Cc1oc(-c2ccc(Cl)cc2)nc1CSc1nnc(C)n2c1cc1sccc12	/	/	.	/	/	/	/	/	/
CCCCCn1c(=N)n(CC(O)COc2cccc(C)c2)c2ccccc21 (configuration not stated)	/	/	.	/	/	/	/	/	/
CC(C)c1cccc(OCCCCN(C)C)c1	.	15.8µM	.	.	?	.	.	.	.
Clc1ccccc1CN1CCN(CCCc2ccccc2)CC1	.	20µM	.	.	.	.	.	.	.
CN1CCN(c2ncc3nc(-c4cccc(C#N)c4)c(=O)n(Cc4ccc(F)cc4)c3n2)CC1	/	.	/	/	/	/	/	/	/
CCc1nnc(NC(=O)CN2CC(C)OC(C)C2)s1 (configuration not stated)	.	3.55µM	.	.	.[10.4 µM]	.	.	.	.
Cc1ccc(C)c(NNC(=O)C(=O)NNc2cc(C)ccc2C)c1	.	.	.	.	/	/	/	/	/
O=C(Cc1ccccc1)N1CCN(CCCc2ccccc2)CC1	.	25µM	.	.	.	.	.	.	.
O=C(Nc1nc(-c2ccccn2)cs1)c1ccc2c(c1)OCCO2	.	17.7µM	.	.	.[10.4 µM]	?	.	.	.
O=C(CCc1nc2cccnc2n1Cc1ccccc1)NCc1cccc(Cl)c1	/	/	.	/	/	/	/	/	/
Cc1cnc(NC(=O)CN2CCN(c3ccccc3F)CC2)s1	.	.	.	.	/	/	/	/	/
O=C(Nc1cccc(C(=O)Nc2cc(C(=O)Nc3ccc([S+](=O)([O-])[O-])c4cc([S+](=O)([O-])[O-])cc(SOOO)c34)ccc2F)c1)Nc1cccc(C(=O)Nc2cc(C(=O)Nc3ccc([S+](=O)([O-])[O-])c4cc([S+](=O)([O-])[O-])cc([S+](=O)([O-])[O-])c34)ccc2F)c1	/	.	/	/	/	/	/	/	/
COc1ccc(OC)c(S(=O)(=O)NNC(=S)Nc2ccc3c(c2)OCO3)c1	.	8.9µM	.	.	.	.	.	.	.
COc1cc2c(c(OC)c1OC)-c1c(cc(OC)c(OC)c1OC)CC(C)C(C)C2 (configuration not stated)	/	.	/	/	/	/	/	/	/
Fc1ccc(CN2CCN(C(c3ccccc3)c3ccccc3)CC2)cc1	.	25µM	?	.	?	.	.	.	.
CC(C(=O)Nc1ccccc1F)N1CCN(C)CC1 (configuration not stated)	.	16µM	.	.	.	.	.	.	.
CCOc1ccccc1NC(=O)CN(CCc1ccccc1)S(=O)(=O)c1ccc(C)cc1	/	/	.	/	/	/	/	/	/
Cc1ccc(C(=O)Nc2nc(-c3ccccn3)cs2)o1	.	12.6µM	.	.	?	?	.	.	.
Cc1ccc(NC(=O)CN(C)CC(=O)Nc2cccc(F)c2)cc1S(=O)(=O)N1CCCCCC1	.	16µM	.	.	.	.	.	.	.
CN(CCCCCCN(C)Cc1ccccc1O)Cc1ccccc1O	.	28µM	.	.	?	.	.	.	.
Cc1ccccc1NNC(=O)C(=O)NNc1ccccc1C	.	15.8µM	.	.	?	.	.	.	.
COC(=O)C1=C[C@@H](C(=O)OC)[C@@H]2C3=C(C(=O)[C@@]2(CC(C)C)NC(=O)c2ccccc2)[C@H](C)n2c(=O)n(-c4ccccc4)c(=O)n2[C@@H]3C1	/	.	/	/	/	/	/	/	/
O=S(=O)(NCCNS(=O)(=O)c1cccs1)c1cccs1	.	.	.	.	/	/	/	/	/
SMILES	SARS PLP yeast	Giardia FBPA inh-1	AmpC detergent	AmpC no deterg	Giardia growth	Mammalian tox	Giardia FBPA inh-2	Rabbit aldolase	GAPDH coupling
O=C(Cc1ccccc1)N1CCN(Cc2ccc(F)cc2)CC1	.	28µM	?	.	.[10.4 µM]	.	.	.	.
C[C@@H]1COC(=O)O1	/	.	/	/	/	/	/	/	/
O=C(Nc1ccccc1)Nc1ccccc1	/	.	/	/	/	/	/	/	/
FC(F)(F)c1cnc2c(c1)[nH]c(=S)n2-c1ccc(Cl)cc1	.	.	.	.	/	/	/	/	/
CCOC(=O)N1CCN(CCCc2ccccc2)CC1	.	?	?	.	/	/	/	/	/
CC(C)N(CC#CCC(O)(c1ccccc1)c1ccccc1)CCO	.	16µM	.	.	.	.	.	.	.
Nn1cnnc1N/N=C/c1ccc(Cl)cc1Cl	.	.	.	.	.	?	5.8µM	8.2µM	9.2µM
Cc1ccc(/C=N/NC(=O)c2cccc(S(=O)(=O)Nc3ccccc3Cl)c2)s1	.	?	.	.	/	/	/	/	/
CCCN1CCN(CC(=O)Nc2nnc(C)s2)CC1	.	7.94µM	.	.	.	.	.	.	.
Cc1ccc(S(=O)(=O)NCC(c2ccc(N(C)C)cc2)N2CCc3ccccc32)cc1C (configuration not stated)	/	/	.	/	/	/	/	/	/
Cc1ccccc1NC(=O)/C(C#N)=C/c1ccc(Cl)cc1Cl	/	/	.	/	/	/	/	/	/
COc1cc(CN2CCN(Cc3ccc([N+](=O)[O-])cc3)CC2)c([N+](=O)[O-])cc1OC	.	12.6µM	?	.[11.4 µM]	.	.	?	.	.
CCOc1ccc(NC(=O)c2c(NCc3sccc3C)sc3c2CCCCC3)cc1	/	/	.	/	/	/	/	/	/
COc1ccc(C2c3c(n(C)c4ccccc34)C(=O)N2CC(=O)Nc2cccc(Cl)c2)cc1 (configuration not stated)	/	/	.	/	/	/	/	/	/
CS(=O)(=O)N1N=C(c2ccccc2)CC1c1ccc2c(c1)OCO2 (configuration not stated)	.	.	?	.	/	/	/	/	/
O=C(Cn1c(=O)n(-c2ccc(Cl)cc2)c(=O)c2oc3ccccc3c21)Nc1ccccc1	/	/	.	/	/	/	/	/	/
c1ccc(COC[C@@H]2CO2)cc1	/	.	/	/	/	/	/	/	/
CSc1ncc(Cl)c(C(=O)Nc2ccc(S(=O)(=O)N3CCC(C)CC3)cc2)n1	/	/	.	/	/	/	/	/	/
CC(=O)c1ccc(-c2ccc(C(=O)Nc3nc(-c4ccccn4)cs3)o2)cc1	.	/	/	.	/	/	/	/	/
